“And” between values parts separate entries of the source, which are not always exact repeats. Equal entries are not always repeated. The campaign covered roughly 340,000 compounds. About 470 (0.14%) were called active. Shown is part of a subset that was picked to be rich in actives. Values without a mark were called inactive.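 The calls were made as follows: active = mean activation of 30% or more, with every replicate also reaching 30%; inconclusive = mean activation of 30% or more but some replicate falls short; inactive = the rest.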

This is an account of results in PubChem BioAssay AID623901 (Broad Institute, 2012).

The nature of this experiment: small molecules raising miR-122 sensor signal – cell-based, Huh7 psiCHECK-miR122, Renilla luciferase, single point, primary screen (AID 623901).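 Also: 0% = median of neutral control wells and 100% = median of positive control wells; higher luciferase signal means stronger suppression of miR-122 activity.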 Particulars: 48 h, at 12.5 µM, hits give high values.
In the case of `C[C@H](O)C#Cc1ccc2c(c1)O[C@H](CN(C)Cc1cncnc1)[C@H](C)CN([C@@H](C)CO)S2(=O)=O`, the activation was -0.322%. Next, `CO[C@H]1CN(C)C(=O)c2ccc(NC(=O)Nc3ccc(F)cc3)cc2OC[C@@H](C)NC[C@H]1C`: -0.877%; `C[C@@H]1CN([C@@H](C)CO)S(=O)(=O)c2ccc(C#Cc3ccc(F)cc3)cc2O[C@H]1CN(C)S(C)(=O)=O`: 0.672%; `COCC#Cc1ccc2c(c1)O[C@@H](CN(C)C(C)=O)[C@H](C)CN([C@H](C)CO)S2(=O)=O`: 5.04%. Next, `O=C(Cc1ccccc1)N1C[C@@H]2[C@H](c3ccccc31)[C@@H](CO)N2C(=O)Nc1ccc(F)cc1`: -92.3%. As to `C[C@H](CO)N1C[C@H](C)[C@@H](CN(C)C(=O)C2CCOCC2)Oc2cc(-c3ccc(C(=O)N(C)C)cc3)ccc2S1(=O)=O`, the activation was -12.2%. Next, `COc1ccc(/C=C/C(=O)Nc2ccc(C34CC5CC(CC(O)(C5)C3)C4)cc2)cc1OC`: 56.9% (active); `C[C@@H]1CN([C@@H](C)CO)S(=O)(=O)c2ccc(-c3ccc(C(=O)N(C)C)cc3)cc2O[C@@H]1CN(C)C(=O)Cc1ccccn1`: -3.98%. Next, `Cc1ccc(S(=O)(=O)Nc2ccc3ncccc3c2)cc1`: -146%; `C/C=C/c1ccc2c(c1)O[C@H](CN(C)Cc1ccccc1)[C@H](C)CN([C@@H](C)CO)S2(=O)=O`: -0.63%; `C[C@@H]1CN([C@@H](C)CO)C(=O)c2cc(/C=C/c3ccccc3)cnc2O[C@H]1CN(C)C(=O)C1CCC1`: 2.31%. As for `Cc1cc(C)cc(NS(=O)(=O)c2ccc(F)cc2)c1`, the activation was -117%. `COc1ccc(F)cc1S(=O)(=O)Nc1ccc2c(c1)OCO2`: the activation is -99.7%. Then `CCCNC(=O)N(C)C[C@H]1Oc2ncc(C#C[C@@H](C)O)cc2C(=O)N([C@@H](C)CO)C[C@@H]1C`, with 7.15%; and `CCCNC(=O)N(C)C[C@@H]1Oc2ncc(C#Cc3ccccc3F)cc2C(=O)N([C@@H](C)CO)C[C@H]1C`, with 13.1%. Regarding `COc1ccc(OCCCC(=O)NCCc2ccccc2)cc1`, the activation was -223%. Then `Cc1ccc(-c2cnc3c(c2)C(=O)N([C@@H](C)CO)C[C@@H](C)[C@H](CN(C)Cc2ccccc2F)O3)cc1`, with -34.6%; and `CNC[C@@H]1Oc2cc(-c3ccccc3OC)ccc2S(=O)(=O)N([C@H](C)CO)C[C@H]1C`, with -5.6%; and `COc1ccc(CNS(=O)(=O)c2cc(-c3cc(C)no3)ccc2C(C)C)cc1`, with -200%.

On to `O=C1c2ccccc2C2=Nc3ccccc3SC(c3ccccc3F)C12` (stereo not drawn), for which the activation is -162%. As for `CNC[C@H]1Oc2cc(-c3ccc(OC)cc3)ccc2S(=O)(=O)N([C@H](C)CO)C[C@@H]1C`, the activation was -1.22%. Take `COCC#Cc1cnc2c(c1)C(=O)N([C@@H](C)CO)C[C@@H](C)[C@@H](CN(C)C(=O)Nc1ccccc1OC)O2`: the activation is 1.08%. Regarding `COCC#Cc1ccc2c(c1)O[C@H](CN(C)C(=O)C1CCOCC1)[C@@H](C)CN([C@@H](C)CO)S2(=O)=O`, the activation was -2.66%. Next, `COc1ccc(NS(=O)(=O)c2ccc(NC(=S)NC(=O)CC(C)C)cc2)cc1`: -161%. On to `COc1cccc2sc(N(CCCN(C)C)C(=O)C(c3ccccc3)c3ccccc3)nc12`, for which the activation is 74.2% (active). Next, `C[C@@H]1CN([C@H](C)CO)C(=O)c2cc(-c3cccc(C(=O)N(C)C)c3)cnc2O[C@H]1CN(C)S(=O)(=O)c1ccc(F)cc1`: -4.18%; `COCC#Cc1cnc2c(c1)C(=O)N([C@@H](C)CO)C[C@H](C)[C@@H](CN(C)Cc1ccccc1)O2`: -2.07%; `COc1ccc(C)cc1S(=O)(=O)NC1CCCCC1`: -375%. Next, `CCCNC(=O)N(C)C[C@@H]1Oc2ncc(C#CC(C)C)cc2C(=O)N([C@H](C)CO)C[C@H]1C`: 10.4%. Then `C[C@@H]1CN([C@H](C)CO)S(=O)(=O)c2ccc(-c3cncnc3)cc2O[C@@H]1CN(C)Cc1ccccn1`, with 5.28%. Consider `O=C(CN1CCOCC1)Nc1cc(Cl)ccc1Cl`, for which the activation was -101%. On to `CNC[C@@H]1Oc2cc(C#CCC3CCCC3)ccc2S(=O)(=O)N([C@H](C)CO)C[C@H]1C`, for which the activation was 14.9%.

Turning to `CO[C@@H]1CN(C)C(=O)c2cc(NC(=O)C3CCOCC3)ccc2OC[C@H](C)N(C)C[C@H]1C`, the activation was 0.196%. Next, `CNC[C@@H]1Oc2cc(-c3ccccc3OC)ccc2S(=O)(=O)N([C@@H](C)CO)C[C@H]1C`: -2.47%. Next, `C/C=C/c1cnc2c(c1)C(=O)N([C@H](C)CO)C[C@H](C)[C@@H](CN(C)CC1CCOCC1)O2`: 2.95%; `C[C@H]1CN([C@@H](C)CO)C(=O)c2cc(C#CC3(O)CCCC3)cnc2O[C@@H]1CN(C)C(=O)Cc1ccccc1`: 0.596%; `C[C@H]1CN([C@@H](C)CO)C(=O)c2cc(-c3cccc(F)c3)cnc2O[C@@H]1CN(C)S(C)(=O)=O`: -3.18%. In the case of `C[C@H]1CN([C@@H](C)CO)C(=O)c2cc(C3=CCCCC3)cnc2O[C@@H]1CN(C)C(=O)c1ccc(F)cc1`, the activation is -3.28%. Next, `COCC#Cc1cnc2c(c1)C(=O)N([C@@H](C)CO)C[C@@H](C)[C@H](CN(C)C(=O)C1CCOCC1)O2`: -0.849%. Then `C[C@H](CO)N1C[C@H](C)[C@@H](CN(C)Cc2ccc3c(c2)OCO3)Oc2c(NC(=O)C3CCOCC3)cccc2C1=O`, with -319%; and `C[C@@H]1CN([C@@H](C)CO)S(=O)(=O)c2ccc(-c3ccncc3)cc2O[C@@H]1CN(C)C(=O)Nc1ccc(F)cc1`, with -17.3%. Next, `Cc1c(C)c(C)c(S(=O)(=O)NCCc2ccccn2)c(C)c1C`: -107%.

With `C/C=C/c1ccc2c(c1)O[C@@H](CN(C)S(C)(=O)=O)[C@@H](C)CN([C@H](C)CO)S2(=O)=O`, the activation was 3.54%. Next, `CCC(=O)N(C)C[C@@H]1Oc2ncc(C#C[C@H](C)O)cc2C(=O)N([C@@H](C)CO)C[C@@H]1C`: -1.06%; `Cn1cnc([N+](=O)[O-])c1Sc1ccccc1`: -217%. Then `C[C@H](CO)N1C[C@H](C)[C@@H](CN(C)C(=O)C2CC2)Oc2cc(C#CC3CC3)ccc2S1(=O)=O`, with -21%; and `Cc1noc(C)c1NC(=O)N(C)C[C@@H]1Oc2cc(C#CCC(C)C)ccc2S(=O)(=O)N([C@H](C)CO)C[C@@H]1C`, with -3.73%; and `C[C@H]1CN([C@@H](C)CO)C(=O)c2cc(-c3cccc(F)c3)cnc2O[C@@H]1CN(C)Cc1cncnc1`, with -0.0525%. Then `CNC[C@@H]1Oc2cc(C#CC3CCCC3)ccc2S(=O)(=O)N([C@@H](C)CO)C[C@@H]1C`, with 32.4% (active).

For the compound `CCCN1C[C@@H](C)[C@@H](OC)CN(C)C(=O)c2ccc(NS(C)(=O)=O)cc2OC[C@@H]1C`, the activation is -0.143%. Then `C/C=C/c1ccc2c(c1)O[C@@H](CN(C)C(=O)Cc1ccccn1)[C@@H](C)CN([C@H](C)CO)S2(=O)=O`, with -0.361%; and `COc1ccc(NC(=O)Nc2ccc3c(c2)OC[C@@H](C)NC[C@@H](C)[C@H](OC)CN(C)C3=O)cc1`, with 3.26%.

As to `C[C@H]1CN([C@@H](C)CO)C(=O)c2cc(/C=C/c3ccccc3)cnc2O[C@H]1CN(C)Cc1cccc(C(=O)O)c1`, the activation is 8.03%. Then `O=C(c1ccccc1F)N1C[C@H]2[C@@H](c3ccccc31)[C@@H](CO)N2C(=O)c1ccc(F)cc1`, with -471%; and `CCC(=O)N(C)C[C@H]1Oc2ncc(C#C[C@@H](C)O)cc2C(=O)N([C@@H](C)CO)C[C@H]1C`, with 2.8%; and `C[C@H]1CN([C@@H](C)CO)S(=O)(=O)c2ccc(-c3ccccc3)cc2O[C@H]1CN(C)C(=O)CC1CC1`, with 4.7%. Then `CCC(=O)N(C)C[C@H]1Oc2ncc(C#Cc3cccnc3)cc2C(=O)N([C@H](C)CO)C[C@H]1C`, with 6.77%. Next, `O=C(CC(F)(F)F)N1C[C@H]2[C@@H](c3ccccc31)[C@H](CO)N2C(=O)Cc1cccnc1`: 33.3% (active).

On to `C[C@@H]1CN([C@@H](C)CO)C(=O)c2cc(-c3cncnc3)cnc2O[C@@H]1CN(C)Cc1ccncc1`, for which the activation was -14.3%.

On to `Cn1cnc(CCNC(=O)C[C@@H]2CC[C@@H]3[C@H](COC[C@@H](O)CN3C(=O)Nc3ccccc3)O2)c1`, for which the activation is 4.36%.

As for `CCC(=O)Nc1ccc2c(c1)OC[C@H](C)N(C(=O)c1ccncc1)C[C@H](C)[C@H](OC)CN(C)C2=O`, the activation was -2.72%. Next, `CS(=O)(=O)N(CC(=O)Nc1ccc(Cl)c(Cl)c1)C1CCCCC1`: -174%. Then `COc1ccccc1-c1ccc2c(c1)O[C@H](CN(C)S(=O)(=O)c1ccc(C)cc1)[C@@H](C)CN([C@H](C)CO)S2(=O)=O`, with 2.3%; and `C[C@H](O)C#Cc1ccc2c(c1)O[C@H](CN(C)Cc1cccnc1)[C@@H](C)CN([C@H](C)CO)S2(=O)=O`, with -6.12%; and `Cc1ccc(S(=O)(=O)NC2CCCCCC2)cc1`, with -106%. Next, `CCOc1ccccc1NC(=O)Cn1nnc(C(=O)NCc2cccs2)c1N`: -94.8%; `C[C@H]1CN([C@@H](C)CO)C(=O)c2cc(C3=CCCCC3)cnc2O[C@@H]1CN(C)C(=O)Cc1ccccc1`: -4.91% and -1.39%; `C[C@H](CO)N1C[C@H](C)[C@@H](CN(C)CC2CCOCC2)Oc2ncc(C#Cc3ccc(F)cc3)cc2C1=O`: 4.08%.
